A short description of assay [1]: blockers of polyQ-driven CASP3 activation – cell-based (AID 1583). To be noted: polyglutamine-induced caspase-3 activation, cell assay; stronger effect = higher value;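 tested at 10 µM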.
Assay [2] can be described thus: yeast 75Q aggregation reduction – 75Q-TubU reporter (AID 1593). To be noted: Yeast 75Q polyglutamine aggregation reporter.
Assay [3] can be described thus: restoration of touch response, mutant HTT neurons – whole organism, C. elegans mechanosensory neurons, N-terminal huntingtin (AID 1599). To be noted: C. elegans polyQ-huntingtin mechanosensory neurons, stronger effect = higher value.
Assay [4] is described as follows: blockers of cytochrome c efflux from mitochondria – biochemical, purified mitochondria (AID 1603).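 Note: mouse liver mitochondria challenged with calcium chloride; signal normalized to the plate average as 100%.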 To be noted: stronger effect = lower value.
Assay [5] can be described thus: polyglutamine aggregate formation blockers (AID 1604). The conditions noted are these: polyglutamine-induced protein aggregation inhibition assay; stronger effect = higher value; tested at 2.5 µM.
Assay [6] is described as follows: glutamate transport activators, MN-1 cells, MN-1 cell line (AID 1612).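 Note: tested at 1 µM final; 0% = mean of DMSO vehicle wells on each plate; positive means more glutamate uptake than control and negative means less.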 To be noted: MN-1 motor neuron cells, stronger effect = higher value.
Assay [7] in a line: GFP-Q80 aggregate reduction, neuronal-like cells, cell-based, NGF-treated PC12, GFPQ80 (AID 1614).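 Note: lower means fewer inclusions and 0 means no inclusions at all.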 To be noted: PC12 NGF-treated GFP-polyQ80 inclusion reduction.
Assay [8] can be described thus: 75Q-TubH aggregate inhibition, S. cerevisiae, yeast (AID 1616). To be noted: S. cerevisiae 75Q-TubH polyglutamine aggregation suppression; stronger effect = higher value.
Assay [9] is described as follows: P. berghei load reduction in hepatocytes – cell-based, HepG2, luciferase luminescence, HepG2 viability, primary screen (AID 624349).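 Note: 100% = mean of DMSO negative control wells on the same plate.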 To be noted: P. berghei liver stage in HepG2, luciferase luminescence, concentration not given here; parasite load remaining: stronger effect = lower value; viability: measured here: HepG2 viability without parasites.
Assay [10] can be described thus: EMT-state selective cytotoxicity in co-culture – imaging, PC-3E GFP, TEM4-18 mCherry, primary screen (AID 1345086;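 active = compounds killing one labelled cell type while sparing the other, by normalised counts and ratio limits, not self-fluorescent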;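 for all read-outs here: cells exposed to compound for 72 h before imaging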;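 for red/green cell ratio (normalised): normalised mesenchymal count divided by normalised epithelial count so high means epithelial killing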). The conditions noted are these: PC-3E GFP / TEM4-18 mCherry co-culture, imaging cell counts, at 1 µM; for red/green cell ratio (normalised): actives lie on both sides, counts scaled to control wells, 1 = unselective.
Assay [11] is described as follows: viability loss with induced miR-34 in A549 – imaging, A549 dox-inducible miR-34, nuclei and caspase counts, primary screen (AID 1347080;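 active = compounds whose cell count with miR-34 switched on is under 0.7 times the count with it off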). To be noted: A549 miR-34 inducible, Hoechst nuclei count, 48 h.
Setting [12] is: measured here: epithelial PC-3E GFP cell survival.
Where [13] appears, read: measured here: mesenchymal TEM4-18 mCherry cell survival.
The mark [14] stands for this setting: stronger effect = lower value, cell number ratio, induced over uninduced.
[15] abbreviates: measured here: relative caspase fold change +Dox/-Dox.
Setting [16] is: measured here: total cells with miR-34 induction, stronger effect = lower value.
Where [17] appears, read: measured here: total cells without miR-34 induction.

Values joined by “and” are separate entries in the source; they are usually repeats but may differ in a detail not shown here. Identical values can stand only once. For part of these data: Measured potencies and affinities stand elsewhere. Active and inactive are the calls of the source. Cut-off read from the data, not from the text of the source, unless noted: active = parasite load remaining mostly below about 12% (no sharp cut-off); inactive = mostly above about 10%.

For the compound `CCC[C@@H]1C[C@@H](C(=O)N[C@H]([C@H]2O[C@H](SC)[C@H](O)[C@@H](O)[C@H]2O)[C@H](C)O)N(C)C1`, the inhibition in assay [1] was found to be 3.68%. The compound further displayed a score in assay [2] of 1.23. Besides, the rescue above control in [3] was found to be 8.96. Further, the cytochrome c release ratio in [4] is 0.99. The compound further returned an inhibition of aggregation in assay [5] of 67.6%. The glutamate uptake change in assay [6] is -19.8%. In addition, the inclusion score in [7] was determined as 2. The compound further returned an aggregation suppression score in assay [8] of 1.16. The parasite load remaining in [9] was 81.5% (inactive) and 50.6% (inactive). The viability in assay [9] is 72.6% and 86.3%. Further, the red/green cell ratio (normalised) in [10] is 1.04 (inactive). Moreover, the normalised cell number in assay [10] (setting [12]) turned out to be 1.09; in assay [10] (setting [13]), 1.13. Moreover, the fold change was 0.939 (inactive) in assay [11] (setting [14]) and 2.92 in assay [11] (setting [15]). The cell count came to 11900 in [11] (setting [16]) and 12700 in assay [11] (setting [17]).

Turning to `NC(=O)c1cc[n+](CC2=C(C(=O)O)N3C(=O)C(NC(=O)C(c4ccccc4)S(=O)(=O)[O-])C3SC2)cc1` (configuration not stated), the inhibition in [1] was -4.99%. The compound also displayed a score in assay [2] of 0.99. The compound also returned a rescue above control in [3] of -3.36. Moreover, the cytochrome c release ratio in [4] is 0.92. For the same compound, in [5], the inhibition of aggregation stood at 24.1%. Further, the glutamate uptake change in assay [6] is -27.4%. Moreover, the inclusion score in [7] amounted to 2. In addition, the aggregation suppression score in assay [8] stood at 1.42. For the same compound, the parasite load remaining in assay [9] is 51% (inactive). The viability in assay [9] worked out at 86.8%. Besides, the red/green cell ratio (normalised) in [10] was 0.99 (inactive). In addition, the normalised cell number was 1.08 in assay [10] (setting [12]) and 1.07 in [10] (setting [13]). The values for the fold change in [11] (setting [14]) and in assay [11] (setting [15]) were 0.877 (inactive) and 3.65, respectively. In addition, the cell count in [11] (setting [16]) amounted to 11600; in assay [11] (setting [17]), 13200.

Turning to `CC(=O)OCC(=O)[C@@]12OC3(CCCC3)O[C@@H]1CC1C3CCC4=CC(=O)C=C[C@]4(C)[C@@]3(F)[C@@H](O)C[C@@]12C` (some centres not stated), the inhibition in [1] was found to be 11.1%. The compound also returned a score in [2] of 0.65. The compound also displayed a rescue above control in [3] of -4.49. Moreover, the cytochrome c release ratio in assay [4] is 0.91. In assay [5], this compound had an inhibition of aggregation of 31.4%. Moreover, in assay [6], the glutamate uptake change came to 27.2%. The compound also displayed an inclusion score in assay [7] of 2. Also, the aggregation suppression score in assay [8] is 0.855. For the same compound, the parasite load remaining in [9] is 189% (inactive) and 59% (inactive). The viability in [9] was 84% and 96.4%. Moreover, the red/green cell ratio (normalised) in assay [10] was 1.04 (inactive). Moreover, the results for the normalised cell number in [10] (setting [12]) and in assay [10] (setting [13]) were 1.4 and 1.46, respectively. Moreover, the values for the fold change in [11] (setting [14]) and in assay [11] (setting [15]) were 0.917 (inactive) and 2.86, respectively. The cell count in assay [11] (setting [16]) was 7510; in assay [11] (setting [17]), 8190.

In the case of `Nc1ncnc2c1ncn2C1O[C@H](COP(=O)(O)O)[C@@H](O)[C@H]1O` (some centres not stated), the inhibition in assay [1] was found to be 5.37%. This compound also displayed a score in [2] of 1.5. This compound yielded a rescue above control in [3] of 1.04. For the same compound, the cytochrome c release ratio in [4] was 0.86. In assay [5], this compound returned an inhibition of aggregation of 92.6%. Besides, in assay [6], the glutamate uptake change is -13.1%. In addition, the inclusion score in assay [7] worked out at 2. Besides, the aggregation suppression score in [8] turned out to be 1.2. Further, the parasite load remaining in assay [9] was 124% (inactive) and 48.3% (inactive). In assay [9], the viability is 75.9% and 108%. For the same compound, the red/green cell ratio (normalised) in assay [10] is 0.96 (inactive). Also, the normalised cell number turned out to be 1.18 in assay [10] (setting [12]) and 1.13 in [10] (setting [13]). The fold change is 0.861 (inactive) in [11] (setting [14]) and 1.84 in assay [11] (setting [15]). Besides, the cell count was 11700 in [11] (setting [16]) and 13600 in assay [11] (setting [17]).

Turning to `C[C@H](CCC(=O)O)[C@H]1CCC2C3C(CC[C@@]21C)[C@@]1(C)CC[C@@H](O)C[C@H]1C[C@@H]3O` (some centres not stated), the inhibition in [1] was 20.5%. In assay [2], this compound had a score of -0.02. Also, in assay [3], the rescue above control is 3.58. For the same compound, in assay [4], the cytochrome c release ratio amounted to 1.17. In [5], this compound yielded an inhibition of aggregation of 66.7%. The glutamate uptake change in assay [6] was -4.34%. The compound further yielded an inclusion score in [7] of 2. Besides, the aggregation suppression score in [8] was found to be 0.256. For the same compound, the parasite load remaining in assay [9] was 50.6% (inactive) and 45.5% (inactive). Also, in [9], the viability is 77.3% and 94.5%. In addition, the red/green cell ratio (normalised) in assay [10] was 1.02 (inactive). The normalised cell number in assay [10] (setting [12]) was found to be 1.05; in [10] (setting [13]) it was 1.08. The fold change in assay [11] (setting [14]) is 0.898 (inactive); in assay [11] (setting [15]), 1.12. Further, the cell count came to 11500 in assay [11] (setting [16]) and 12900 in [11] (setting [17]).

With `C=C1CC[C@H](O)C/C1=C/C=C1\CCC[C@]2(C)C([C@H](C)/C=C/[C@H](C)C(C)C)CC[C@@H]12` (some centres not stated), in [1], the inhibition was found to be 1.02%. This compound also gave a score in assay [2] of 0.91. Moreover, in assay [3], the rescue above control worked out at 1.1. Besides, the cytochrome c release ratio in assay [4] stood at 1.43. The compound also showed an inhibition of aggregation in assay [5] of 63.2%. For the same compound, the glutamate uptake change in [6] was 0.71%. Moreover, the inclusion score in [7] is 3. Moreover, the aggregation suppression score in assay [8] amounted to 0.441. Further, the parasite load remaining in assay [9] was 81.3% (inactive) and 44.7% (inactive). Further, the viability in assay [9] was 73.5% and 101%. The red/green cell ratio (normalised) in [10] was 1.11 (inactive). Besides, the normalised cell number turned out to be 1.28 in assay [10] (setting [12]) and 1.42 in [10] (setting [13]). Moreover, the fold change in [11] (setting [14]) is 0.922 (inactive); in [11] (setting [15]), 2.88. In addition, the figures for the cell count in assay [11] (setting [16]) and in assay [11] (setting [17]) were 11200 and 12200, respectively.

For orientation: inhibition means the relative decrease from the control value, in per cent. As usually defined, the viability is a read-out of living cells in per cent, often relative to untreated cells.

The record behind these values is PubChem BioAssay.
